Compound activity deposited in PubChem BioAssay by several laboratories.
Jurkat NFkB inh: inhibitors of the PMA/ionomycin-induced NF-kB reporter in Jurkat cells; PMA/ionomycin-induced NF-kB luciferase reporter, luminescence; inhibition, % at 4 µM; 330,000 tested, 0.53% active; AID 435003; in the data active means inhibition above about 50%
697 NFkB inh: inhibitors of the PMA/ionomycin-induced NF-kB reporter in 697 B cells | 697 B-cell NF-kB luciferase reporter, 16 h | inhibition, % at 4 µM | 330,000 tested, 0.33% active; in the data active means inhibition above about 35%
Gli-Sufu block: Gli-Sufu pathway antagonism; 340,000 tested, 0.74% active; inhibition, % at 5 µM; Sufu-KO-LIGHT fibroblasts, Gli luciferase reporter luminescence;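 active means inhibition above about 55%, limit read from the data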;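 further: 0% = DMSO-treated cells and 100% = wells with medium but no cells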
Mdm2 MdmX PPI: inhibitors of human Mdm2/MdmX interaction. O15151+Q00987. SaOS-2 split-luciferase Mdm2/MdmX complementation, luminescence. inhibition, % at 8 µM. 330,000 tested, 3% active;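 active means inhibition of at least 50% at 8 µM in the primary screen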
Target sequence (O15151 whole entry, looked up): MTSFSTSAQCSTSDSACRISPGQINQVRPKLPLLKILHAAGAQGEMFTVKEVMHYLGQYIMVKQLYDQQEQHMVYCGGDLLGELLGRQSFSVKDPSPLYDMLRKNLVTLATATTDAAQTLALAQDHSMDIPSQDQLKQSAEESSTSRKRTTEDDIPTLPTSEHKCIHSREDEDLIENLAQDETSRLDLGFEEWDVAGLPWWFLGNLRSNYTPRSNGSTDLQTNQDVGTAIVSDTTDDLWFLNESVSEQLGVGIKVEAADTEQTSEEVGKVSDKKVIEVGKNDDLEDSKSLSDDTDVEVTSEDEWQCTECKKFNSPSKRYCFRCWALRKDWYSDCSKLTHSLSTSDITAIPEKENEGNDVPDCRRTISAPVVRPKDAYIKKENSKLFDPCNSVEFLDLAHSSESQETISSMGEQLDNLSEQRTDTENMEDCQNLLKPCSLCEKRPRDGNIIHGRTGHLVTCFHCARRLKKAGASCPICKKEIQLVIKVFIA
Target sequence (Q00987 whole entry, looked up): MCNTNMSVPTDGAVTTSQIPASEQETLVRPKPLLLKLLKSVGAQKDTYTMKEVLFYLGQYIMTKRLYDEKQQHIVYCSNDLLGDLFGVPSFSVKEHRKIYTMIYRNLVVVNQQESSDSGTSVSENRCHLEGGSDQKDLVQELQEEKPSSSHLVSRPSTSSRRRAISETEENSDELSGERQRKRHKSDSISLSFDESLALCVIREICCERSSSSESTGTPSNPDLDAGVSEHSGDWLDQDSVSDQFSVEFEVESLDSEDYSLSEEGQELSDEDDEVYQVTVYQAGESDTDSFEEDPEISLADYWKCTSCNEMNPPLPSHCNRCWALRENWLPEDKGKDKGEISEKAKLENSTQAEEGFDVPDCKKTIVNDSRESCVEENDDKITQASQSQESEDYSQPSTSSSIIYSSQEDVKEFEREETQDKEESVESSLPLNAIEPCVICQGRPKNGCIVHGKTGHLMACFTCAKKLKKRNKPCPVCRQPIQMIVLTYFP
Beta cell apopt: beta cell apoptosis inhibition; INS-1E cytokine-induced death, ATP luminescence, 48 h; percent of positive-control rescue, neutral wells zero; protection from apoptosis, % (test concentration not listed); 300,000 tested, 0.8% active; AID 435005;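 active means Every replicate reaches about 75%, or at least half do and their mean reaches it too, limit read from the data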;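 further: 0% = cytokine-treated negative control wells and 100% = positive control rescue; higher means more ATP so stronger rescue from cytokine killing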
Gli antag conf: confirmation of Gli-SUFU pathway antagonists; Sufu-KO-LIGHT cells, Gli luciferase reporter, luminescence; shares compounds with Gli-Sufu block; inhibition, % at 5 µM; 2,500 tested, 40% active;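 active means mean inhibition at 5 µM reaching about 45%, limit read from the data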;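 further: plate controls were DMSO-treated cells for no effect and wells lacking cells for full effect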
SufuKO cytotox: counter-screen for Gli-SUFU antagonists: cytotoxicity; 2,500 tested, 32% active; cytotoxicity, % at 5 µM; shares compounds with Gli-Sufu block; AID 651994; Sufu-KO-LIGHT cells cytotoxicity, ATP luminescence;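 active means mean cytotoxicity at 5 µM above about 25%, limit read from the data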;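 further: cells exposed to compound overnight for roughly 16 to 18 hours; plate controls were DMSO wells with cells for no effect and medium without cells for full effect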
Wnt3a counter: counter-screen for Gli-SUFU antagonists: Wnt3a reporter inhibition; shares compounds with Gli-Sufu block; Wnt-LIGHT cells, Wnt3a-driven luciferase reporter, luminescence; inhibition, % at 6.25 µM; 2,500 tested, 20% active; AID 651995;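 active means mean inhibition above about 25%, limit read from the data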
* hit, by the source's call; · = not tested or not shown. Hits are enriched below; roughly 4% of the tested compounds scored in any of these assays.

SMILES | Jurkat NFkB inh | 697 NFkB inh | Gli-Sufu block | Mdm2 MdmX PPI | Beta cell apopt | Gli antag conf | SufuKO cytotox | Wnt3a counter
O=C(NC1CONC1=O)OCC(Cl)(Cl)Cl (configuration not stated) | 6 | 3 | -21 | 14 | 41 | · | · | ·
Cc1cccc(N2C(=O)NC(=O)/C(=C\c3cc(C)n(-c4sc5c(c4C#N)CCCC5)c3C)C2=O)c1C | -2 | 1 | 58* | 20 | 41 | 50* | 34* | -31
O=c1c2ccccc2nc(-c2ccco2)n1-c1nccs1 | 6 | 7 | -4 | 4 | 0 | · | · | ·
CCOP(=O)(Cc1cc(C(C)=O)c(C)o1)OCC | 2 | 19 | 68* | 1 | -1 | 11 | 5 | -6
CC1C(OC(=O)CCC(=O)NC(C)(C)CO)O[C@H]2OC3(C)CC[C@H]4[C@H](C)CCC1C24OO3 (some centres not stated) | 1 | 0 | 85* | 38 | 22 | 86* | -2 | 25
COc1cc2c(cc1O)C[C@H]1c3c(cc(O)c(OC)c3-2)CCN1C | 9 | 5 | -3 | 12 | -3 | · | · | ·
CCC12CN3CCN(CC(C3)/C1=N/NC(N)=O)C2 | -2 | 1 | 61* | 15 | · | 18 | -7 | 15
COc1ccccc1CN1CCN(C(=O)COc2cccc(C)c2)CC1 | -7 | -39 | 94* | -33 | · | 10 | 27* | -37
Cc1cccc(CCNCc2cc3cccc(C)c3[nH]c2=O)c1 | -6 | -2 | 31 | 14 | -3 | · | · | ·
CC1CCN(C(=O)c2ccc(N3CC4CC(C3)c3cccc(=O)n3C4)c([N+](=O)[O-])c2)CC1 (configuration not stated) | -14 | 7 | 5 | 4 | 2 | · | · | ·
N=C1c2ccccc2CN1c1cccc([N+](=O)[O-])c1 | -10 | 2 | 3 | -4 | -2 | · | · | ·
O=P(NC1CCCCC1)(Oc1ccccc1)Oc1ccccc1 | · | · | 8 | · | · | · | · | ·
CC(C)C(NC(=O)C(C(C)C)N(C)C)C(=O)N(C)C(C(=O)N1CCCC1C(=O)N1CCCC1C(=O)NCc1ccccc1)C(C)C (configuration not stated) | · | · | 51 | · | · | 57* | 52* | 14
CC(NCc1cccc(Cl)c1Cl)C(O)c1ccccc1 (configuration not stated) | 16 | 8 | 97* | -1 | 0 | 17 | 1 | -3
CCN(CC)C1=NC(=[N+](CC)CC)c2ccccc21 | 25 | -11 | 79* | 37 | 70 | 80* | 27* | 39*
CC(C)CC(NC(=O)CCCNC(=O)CCC(=O)OC1O[C@H]2OC3(C)CC[C@H]4[C@H](C)CCC(C1C)C24OO3)C(=O)O (some centres not stated) | -21 | 8 | 85* | 23 | 22 | 78* | -8 | 15
CCC(=O)N1N=C(c2c(O)n(CCc3ccccc3)c(=O)[nH]c2=O)CC1c1ccc(OC)c(OC)c1 (configuration not stated) | 1 | -2 | 9 | 22 | -2 | · | · | ·
C[C@]12CC[C@@H](O)CC1=CCC1C2CC[C@]2(C)C(=O)[C@H](F)CC12 (some centres not stated) | 5 | 9 | -8 | 19 | -4 | · | · | ·
CC1CCCC(C2(O)C(=O)Nc3ccccc32)C1=O (configuration not stated) | -4 | -6 | 96* | 12 | 2 | 31 | 15 | 10
CCOCCCNC(=O)C1c2cc(OC)c(OC)cc2C(=O)N2CCCCC12 (configuration not stated) | 5 | 28 | -3 | -3 | -1 | · | · | ·
CCN(CC)C(=O)c1ccc(NC(=O)CSc2nnnn2-c2cc(OC)ccc2OC)cc1 | -13 | -33 | 70* | 22 | 0 | 23 | 7 | 21
CC12CN3CCN(CC(C3)/C1=N/NC(N)=O)C2 | -11 | -2 | -3 | 23 | 0 | · | · | ·
CCN(CC)C(=O)c1ccc(NC(=O)c2cc(S(=O)(=O)N3CCCCCC3)ccc2OC)cc1 | 20 | -10 | 13 | 23 | 4 | · | · | ·
O=[N+]([O-])NC1=NCN(Cc2ccco2)CN1Cc1ccco1 | -9 | 14 | 91* | 20 | -15 | 14 | 16 | -8
CCCC(=O)c1cc(CP(=O)(OCC)OCC)oc1C | -28 | 1 | -1 | -7 | -1 | · | · | ·
SMILES | Jurkat NFkB inh | 697 NFkB inh | Gli-Sufu block | Mdm2 MdmX PPI | Beta cell apopt | Gli antag conf | SufuKO cytotox | Wnt3a counter
COc1c(O)cc2c(c1OC)-c1ccc(SC)c(=O)cc1C(NC(C)=O)CC2 (configuration not stated) | · | · | 67* | · | · | 62* | 62* | -7
COC(=O)C1=C(c2cc3ccccc3o2)C[C@@H]2CC[C@H]1N2C(=O)N1CCC(C)CC1 | -2 | -3 | 53 | 17 | -3 | 41 | 22 | -3
CCCCc1ncc(CN2CCCC(C(=O)c3ccc(SC)cc3)C2)[nH]1 (configuration not stated) | 28 | -1 | 13 | 0 | 51 | · | · | ·
Cc1cc(/C=C2\C(=O)NC(=O)N(C)C2=O)c(C)n1-c1ccc2c(c1)OCO2 | 17 | 7 | 69* | 20 | · | 23 | -1 | -20
COc1cc2c3cc1Oc1cc(ccc1O)C[C@@H]1c4c(cc(OC)c(O)c4Oc4cccc(c4)C[C@@H]3N(C)CC2)CC[N+]1(C)C | 4 | 6 | 2 | -24 | -1 | · | · | ·
N#CCCn1cc(C(=O)Nc2ccc(F)cc2)c(-c2ccccc2)n1 | 8 | 11 | 51 | -12 | -3 | 31 | 2 | 2
